# Data taken from PubChem BioAssay (Tox21).
# Results filed as inconclusive are left out. Unmarked numbers belong to inactive results. The source made the active and inactive calls. Calls come from the whole dose curve; as a rule, active = well fitted cell-killing curve with a large enough effect in the repeat runs; inconclusive = weak or mixed curves, or effect the other way; inactive = flat fitted curve, though single readings scatter.
# Test: cAMP Responsive Elements (CRE) small molecule antagonists, cell-based qHTS assay: qHTS cell viability counter screen (AID 2060913); note: nearly all actives have a fitted effect of over 40% in size
# Settings: CRE-bla HEK293T viability, CellTiter-Glo luminescence, 5 h; series mostly up to 92.4 µM; viability change, negative = cytotoxic: at the top concentration
# Method in brief: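 Steps: cells plated and held 18 hrs at 37 C/5% CO2; compounds and NKH477 (0.25 uM final) added; 3 hrs incubation; reporter substrate read; CellTiter-Glo added to measure cytotoxicity by luminescence.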
# % is set by controls: 0 for no effect and ±100 for the full control effect.
Structure (SMILES),"viability change, negative = cytotoxic",Potency
COc1ccc([C@@H]2Sc3ccccc3N(CCN(C)C)C(=O)[C@@H]2OC(C)=O)cc1,-1.51% [at 42.5 µM],
CC(=O)Oc1ccccc1C(=O)O,,inactive
CCCCCCCC(=O)[O-].CCCCCCCC(=O)[O-].[Zn+2],-3.82% [at 42.5 µM],
c1ccc(-c2nn[nH]n2)cc1,0.802%,
Nc1c(S(=O)(=O)O)cc(Br)c2c1C(=O)c1ccccc1C2=O,,inactive
CC(C)NCC(O)c1ccc2ccccc2c1 (stereo not given),0.877% [at 42.5 µM],
CCCCCCCCC(=O)Cl,-21.7%,
Cc1cccc(C)c1NC(=O)CC12CCCN1CCC2,-9.41% [at 42.5 µM],
CC(O)CNCC(C)O (stereo not given),,inactive
Cc1ccc(Cl)c(OCC(O)CNC(C)(C)C)c1 (stereo not given),1.62% [at 42.5 µM],
CCN(CC)C(=O)C1CN2CCc3cc(OC)c(OC)cc3C2CC1OC(C)=O (stereo not given),6.44% [at 42.5 µM],
CC(C)(C)NSc1nc2ccccc2s1,0.107%,
C=CCCCCCCCCCCC,-1.65% [at 8.39 µM],
CC(C)=NNC(N)=S,15.9%,
COC(C)=O,15.2%,
CC(=O)CC(=O)N(C)C,,inactive
CCCCN(CCN(CCCC)C(=O)N1CCOCC1)C(=O)N1CCOCC1,-8.31% [at 42.5 µM],
Cc1ccc(O)cc1,,inactive
C=C(C)c1cccc(C(=C)C)c1,3.32%,
C#CC1(O)CC[C@H]2[C@@H]3CCC4=CCCC[C@@H]4[C@H]3CC[C@@]21C (stereo not given in full),4.71% [at 42.5 µM],

Structure (SMILES),"viability change, negative = cytotoxic",Potency
N#Cc1ccccc1O,-3.84%,
Nc1ccc2c3c(cccc13)-c1ccccc1-2,8.91%,
O=c1[nH]cccc1O,-8.66%,
CNC1(C)C2CCC(C2)C1(C)C (stereo not given),-0.314% [at 42.5 µM],
NCCCN1CCN(CCCN)CC1,0.396%,
CC(CCO)CCc1ccccc1 (stereo not given),-0.841%,
Cc1cc(C)cc(N)c1,-4.67%,
Nc1ccccc1S(=O)(=O)O,-8.22%,
OC[C@H]1O[C@H](O[C@]2(CCl)O[C@H](CCl)[C@@H](O)[C@@H]2O)[C@H](O)[C@@H](O)[C@H]1Cl,,inactive
O=Cc1ccc(F)cc1,0.587%,
Nc1cc(S(=O)(=O)O)cc2cc(S(=O)(=O)O)cc(O)c12,,inactive
CC(=O)Oc1ccc(C(=C2CCCCC2)c2ccc(OC(C)=O)cc2)cc1,0% [at 42.5 µM],
Cc1ccc(NC(=O)c2ccc(CN3CCN(C)CC3)cc2)cc1Nc1nccc(-c2cccnc2)n1,-10.2% [at 42.5 µM],
COc1ccc2cc1Oc1cc3c(cc1OC)CC[N+](C)(C)[C@H]3Cc1ccc(cc1)Oc1c(OC)c(OC)cc3c1[C@@H](C2)[N+](C)(C)CC3,-1.83% [at 42.5 µM],
O=C1c2ccccc2C(=O)c2c(Cl)cccc21,-6.14% [at 42.5 µM],
O=C1O[C@@H]2[C@@H](O)[C@H](O)O[C@@H]2[C@H]1O,5.3%,
CC(=O)/C(C)=C/C1C(C)=CCCC1(C)C (stereo not given),-1.01%,
CN(C)CCN(Cc1cccs1)c1ccccn1,,inactive
CC(CN(C)C)CN1c2ccccc2CCc2ccccc21 (stereo not given),-4.35% [at 42.5 µM],
CCOC(=O)C1=C(C)NC(C)=C(C(=O)OC)C1c1cccc([N+](=O)[O-])c1 (stereo not given),9.09% [at 42.5 µM],

# Test: cAMP Responsive Elements (CRE) small molecule agonists, cell-based qHTS assay: qHTS cell viability counter screen (AID 2060914);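 note: viability read after 3 h of compound exposure; nearly all actives have a fitted effect of over 50% in size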
# Settings: CRE-bla HEK293T viability, CellTiter-Glo luminescence, 5 h; series mostly up to 92.4 µM; activity change, negative = cytotoxicity: at the top concentration
# Method in brief: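 Cytotoxicity counter screen multiplexed with the CRE-bla reporter assay in HEK 293T cells: 3 h compound exposure at 37 °C, followed by CellTiter-Glo luminescence measured in the same wells.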
Structure (SMILES),"activity change, negative = cytotoxicity",Potency
COc1ccc([C@@H]2Sc3ccccc3N(CCN(C)C)C(=O)[C@@H]2OC(C)=O)cc1,-3.22% [at 42.5 µM],
CC(=O)Oc1ccccc1C(=O)O,,inactive
CCCCCCCC(=O)[O-].CCCCCCCC(=O)[O-].[Zn+2],4.23% [at 42.5 µM],
c1ccc(-c2nn[nH]n2)cc1,5.56%,
Nc1c(S(=O)(=O)O)cc(Br)c2c1C(=O)c1ccccc1C2=O,,inactive
CC(C)NCC(O)c1ccc2ccccc2c1 (stereo not given),-2.11% [at 42.5 µM],
CCCCCCCCC(=O)Cl,-5.67%,
Cc1cccc(C)c1NC(=O)CC12CCCN1CCC2,-0.705% [at 42.5 µM],
CC(O)CNCC(C)O (stereo not given),,inactive
Cc1ccc(Cl)c(OCC(O)CNC(C)(C)C)c1 (stereo not given),4.01% [at 42.5 µM],
CCN(CC)C(=O)C1CN2CCc3cc(OC)c(OC)cc3C2CC1OC(C)=O (stereo not given),9.9% [at 42.5 µM],
CC(C)(C)NSc1nc2ccccc2s1,-3.51%,
C=CCCCCCCCCCCC,-4.53% [at 8.39 µM],
CC(C)=NNC(N)=S,-2.28%,
COC(C)=O,-0.159%,
CC(=O)CC(=O)N(C)C,,inactive
CCCCN(CCN(CCCC)C(=O)N1CCOCC1)C(=O)N1CCOCC1,-12.3% [at 42.5 µM],
Cc1ccc(O)cc1,,inactive
C=C(C)c1cccc(C(=C)C)c1,-2.6%,
C#CC1(O)CC[C@H]2[C@@H]3CCC4=CCCC[C@@H]4[C@H]3CC[C@@]21C (stereo not given in full),10.9% [at 42.5 µM],

Structure (SMILES),"activity change, negative = cytotoxicity",Potency
N#Cc1ccccc1O,-10.9%,
Nc1ccc2c3c(cccc13)-c1ccccc1-2,-17%,
O=c1[nH]cccc1O,16.3%,
CNC1(C)C2CCC(C2)C1(C)C (stereo not given),-5.16% [at 42.5 µM],
NCCCN1CCN(CCCN)CC1,11.8%,
CC(CCO)CCc1ccccc1 (stereo not given),12.8%,
Cc1cc(C)cc(N)c1,7.9%,
Nc1ccccc1S(=O)(=O)O,9.32%,
OC[C@H]1O[C@H](O[C@]2(CCl)O[C@H](CCl)[C@@H](O)[C@@H]2O)[C@H](O)[C@@H](O)[C@H]1Cl,,inactive
O=Cc1ccc(F)cc1,1.34%,
Nc1cc(S(=O)(=O)O)cc2cc(S(=O)(=O)O)cc(O)c12,,inactive
CC(=O)Oc1ccc(C(=C2CCCCC2)c2ccc(OC(C)=O)cc2)cc1,8.89% [at 42.5 µM],
Cc1ccc(NC(=O)c2ccc(CN3CCN(C)CC3)cc2)cc1Nc1nccc(-c2cccnc2)n1,3.72% [at 42.5 µM],
COc1ccc2cc1Oc1cc3c(cc1OC)CC[N+](C)(C)[C@H]3Cc1ccc(cc1)Oc1c(OC)c(OC)cc3c1[C@@H](C2)[N+](C)(C)CC3,-3.38% [at 42.5 µM],
O=C1c2ccccc2C(=O)c2c(Cl)cccc21,-1.94% [at 42.5 µM],
O=C1O[C@@H]2[C@@H](O)[C@H](O)O[C@@H]2[C@H]1O,-19.5%,
CC(=O)/C(C)=C/C1C(C)=CCCC1(C)C (stereo not given),-0.381%,
CN(C)CCN(Cc1cccs1)c1ccccn1,,inactive
CC(CN(C)C)CN1c2ccccc2CCc2ccccc21 (stereo not given),5.63% [at 42.5 µM],
CCOC(=O)C1=C(C)NC(C)=C(C(=O)OC)C1c1cccc([N+](=O)[O-])c1 (stereo not given),6.15% [at 42.5 µM],
